Data taken from PubChem BioAssay AID633 (Emory University Molecular Libraries Screening Center, 2007).
About 1,100 (1.3%) of roughly 86,000 compounds were called active. The sample holds actives, similar compounds and a random draw of the others, so the mix is not that of the screen.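 The calls were made as follows: active = compounds whose percent inhibition of the receptor-coactivator binding signal exceeds about 50% in the single-dose screen (limit read from the data); inactive = the rest.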

target: Estrogen receptor beta (Homo sapiens) (UniProt Q92731); assay: inhibitors of ERβ-SRC1 coactivator interaction, primary screen, biochemical, TR-FRET, ERβ LBD, SRC-1 peptide (AID 633); details: TR-FRET ER-beta LBD / SRC1-Cy5 peptide binding; at 25.6 µM; stronger effect = higher value; receptor agonist-loaded with 1 µM estradiol;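 also: 0% = receptor plus peptide wells without compound and 100% = peptide-only wells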
Sequence (Q92731 whole entry, looked up, the tested form may be a part): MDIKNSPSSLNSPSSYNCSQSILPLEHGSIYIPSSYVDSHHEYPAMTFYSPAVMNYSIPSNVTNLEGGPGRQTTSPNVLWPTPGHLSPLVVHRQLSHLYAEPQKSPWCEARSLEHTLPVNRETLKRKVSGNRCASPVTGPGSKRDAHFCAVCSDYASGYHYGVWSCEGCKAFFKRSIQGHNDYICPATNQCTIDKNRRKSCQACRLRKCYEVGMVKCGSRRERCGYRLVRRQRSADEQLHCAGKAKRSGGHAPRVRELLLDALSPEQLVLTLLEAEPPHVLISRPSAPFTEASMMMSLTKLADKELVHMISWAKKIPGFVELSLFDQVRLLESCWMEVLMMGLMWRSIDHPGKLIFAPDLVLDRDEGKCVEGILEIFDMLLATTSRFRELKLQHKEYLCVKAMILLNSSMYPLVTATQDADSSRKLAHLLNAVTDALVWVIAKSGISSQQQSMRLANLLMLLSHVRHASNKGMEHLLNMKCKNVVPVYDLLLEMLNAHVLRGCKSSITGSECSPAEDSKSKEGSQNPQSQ

inhibition, active:
COc1ccc2[nH]cc(/C=C(/C#N)S(=O)(=O)c3ccccc3)c2c1 54.7% [fluorescence artefact?]
Cc1ccc2[nH]c(=O)c(-c3nc4c(C)cccn4c3NCc3ccco3)cc2c1 56.9% [fluorescence artefact?]
CCOC(=O)N1CCN(C(c2cccnc2)c2ccc3cccnc3c2O)CC1 (stereo not drawn) 58% [fluorescence artefact?]
C=CCn1c(SCc2cc(C(=O)OC)c(C)o2)nnc1-c1ccncc1 51.1%
O=C(Cn1nnc(-c2ccc3c(c2)OCO3)n1)NCc1ccco1 50.1%
CCN(CC)S(=O)(=O)c1ccc2[nH]cc(C(=O)NCCc3ccccc3)c(=O)c2c1 51.1% [fluorescence artefact?]
O=C(c1cc2c(s1)CCC2)N1CCN(c2ccccc2)CC1 50.6%
CCCn1c(=O)c2ccccc2n2c(SCC(=O)/C(C#N)=C(\C)N)nnc12 50.4% [fluorescence artefact?]
Cc1ccc(CNC(=O)CN2CCN(Cc3ccc(Cl)cc3)C2=O)cc1 52.1% [fluorescence artefact?]
COC(=O)c1cnn2c(C(F)(F)F)cc(-c3ccco3)nc12 58.5%
CS(=O)(=O)c1ccc2c(c1)SC1=NC(=O)/C(=C/c3ccco3)C(=N)N12 79% [fluorescence artefact?]
Cc1cccc(-n2c(Cc3cc(=O)[nH]c(=O)[nH]3)nnc2SC(C)C)c1 51.8% [fluorescence artefact?]
C1=C(N2CCOCC2)/C(=C/c2nc3ccccc3[nH]2)CC1 72.1%
COC(=O)c1cccc(NC(=O)CSc2nc(C)cc(=O)[nH]2)c1 50.1% [fluorescence artefact?]

inhibition, inactive:
O=C(Nc1nnc(SCc2c(Cl)cccc2Cl)s1)C1CCCO1 (stereo not drawn) -1.99%
COc1cc(OC)c(C(=O)NC2CCCCCC2)cc1OC -3.66%
O=C(COc1ccc(S(=O)(=O)NCc2ccccc2)cc1)N1CCOCC1 -22.9%
Cc1cc(O)cc(O)c1C(=O)Cc1cnn(-c2ccccc2)c1 -7.76%
COc1cccc(NS(=O)(=O)c2ccc3[nH]cc(C(=O)NCCCOC(C)C)c(=O)c3c2)c1 19.5%
Cc1ccc(/C=N/NC(=O)Cn2nc(C)c(Br)c2C)o1 -11.6%
COC(=O)CSc1nc2c(c(C3CC=CCC3)c1C#N)CCC2 (stereo not drawn) -2.54%
CCN1CCc2c(C#N)c(NCc3ccccc3)nc(NCCO)c2C1 -0.53%
O=C(CN(c1ccccc1)S(=O)(=O)c1ccc(Cl)cc1)Nc1ccccc1C(=O)N1CCCC1 -2.12%
CCOc1ccc(C(O)Cc2nc3ccccc3n2C)cc1 (stereo not drawn) -4.37%
COc1cccc2cc(C(=O)N3CCN(C(=O)c4ccccc4)CC3)c(=O)oc12 -4.03%
CC(C)n1c(-c2cccs2)nc2ccccc21 -10.4%
CCCCOc1ccc(C(=O)NCc2ccncc2)cc1 0.29%
O=C(NCc1cccnc1)Nc1ccccc1F -19.3%
O=C(NCc1ccco1)c1cnn2c(C(F)(F)F)cc(-c3ccco3)nc12 5.47%
O=C(Nc1ccccc1)c1ccc2c(c1)OCO2 35.7%
Cc1cc(C)cc(N(CC(=O)N2CC=C(c3ccccc3)CC2)S(=O)(=O)c2c(C)noc2C)c1 -1.97%
CC(=O)C1=C(C)NC(=O)NC1c1cc(Br)ccc1OCC#N (stereo not drawn) -0.75%
C=CCc1ccc(OCCOc2cccc(/C=N/n3cnnc3)c2)c(OC)c1 -5.22%
COc1ccc(C)cc1S(=O)(=O)Nc1cccc(Cl)c1Cl -12.3%
CCOC(=O)C1CSC(CC(=O)Nc2ccc(OCC)cc2)C(=O)N1 (stereo not drawn) -12.7%
CCOC(=O)N1CCN(C(=O)c2cc3c(ccc4ccccc43)oc2=O)CC1 23.4%
CCOC(=O)CSc1nc2sc3c(c2c(=O)[nH]1)CC(C)(C)OC3 -8.89%
COc1ccc(NC(=O)CSc2nc(NS(=O)(=O)c3ccc(C)cc3)cc(=O)[nH]2)cc1 -6.84%
Cc1ccc(-n2c(SCC(=O)NCc3ccc4c(c3)OCO4)nnc2-c2cccnc2)c(C)c1 -8.68%
COc1ccc(CC(NC(C)=O)C(=O)N2CCN(C(=O)Nc3cccc(Cl)c3)CC2)cc1OC (stereo not drawn) -8.98%
CCCc1noc2c1/C(=N\O)CCC2 1.64%
Cc1cccc(C(=O)N2CCCN(C(=O)c3cccc(C)c3)CC2)c1 -0.48%
CCOC(=O)c1ccc(COC(=O)CCc2nc(-c3ccccc3)c(-c3ccccc3)o2)cc1 1.8%
Cc1ccc(Cn2c(C)nc3c(c2=O)c2nc4ccccc4nc2n3Cc2ccco2)cc1 36%
Cn1nc(-c2ccccc2)c(CSc2cccc(Cl)c2)c1Cl -3.81%
O=C(Oc1ccccc1C(=S)N1CCCCC1)c1cc([N+](=O)[O-])cc([N+](=O)[O-])c1 -10.5%
C=CCn1c(SCCOc2ccc(OC)cc2)nnc1C(NC(=O)c1ccc(OC)cc1)C(C)C (stereo not drawn) 6.7%
CCOc1ccccc1C(=O)NC1CC2CCCC(C1)N2Cc1ccccc1 (stereo not drawn) 5.21%
CC1CN(S(=O)(=O)c2ccccc2)C(C)CN1S(=O)(=O)c1ccccc1 (stereo not drawn) 1.26%
CCOC(=O)c1sc(C)c2c1NC(C)(c1cccc3ccccc13)NC2=O (stereo not drawn) 14.4%
CS(=O)(=O)N(CC(=O)Nc1ccc(Cl)c(Cl)c1)C1CCCCC1 -2.05%
O=C1C2C3C=CC(C4CC34)C2C(=O)N1/N=C/c1ccc(-c2ccccc2[N+](=O)[O-])o1 (stereo not drawn) 2.95%
Cc1[nH]n(-c2cccc(Cl)c2)c(=O)c1/C=N/n1c(C)nc2ccccc2c1=O -3.58%
COC(=O)c1ccc(NC(=O)CSc2nnc(-c3ccncc3)n2C)cc1 -13.7%
CCCCOC(=O)Cn1c(=O)n(CC(=O)OCCCC)c2cc(C)ccc21 -3.48%
CC(C)CC(N=C1NC(C)(C)Cc2ccccc21)C(=O)O (stereo not drawn) -1.78%
O=C(CCCn1c(SCC(=O)c2ccccc2)nc2ccccc2c1=O)NCC1CCCO1 (stereo not drawn) -2.4%
O=C(COc1ccccc1)Nc1nonc1NC(=O)COc1ccccc1 4.67%
O=C(COC(=O)C12CC3CC(CC(C3)C1)C2)NCc1ccco1 13.8%
Oc1c(CN2CCN(c3ccc(F)cc3)CC2)cc(Cl)c2cccnc12 1.3%
Oc1ccc(-c2csc(Nc3cccnc3)n2)cc1 2.46%
c1ccc2[nH]c(NCCN3CCOCC3)nc2c1 -3.02%
Nc1ccc(-c2nnc(-c3ccc(-c4ccccc4)cc3)o2)cc1 19.9%
O=C(CCC(=O)c1cccs1)NCc1ccccc1 12.1%
COc1ccc(CCNS(=O)(=O)c2ccc(Cl)s2)cc1OC -8.93%
Cc1cc(NC(=O)CSc2nc(C(C)C)nc3sc4c(c23)CCC(C)C4)no1 (stereo not drawn) -5.67%
COc1ccc(Cl)cc1C(=O)Nc1ccc(N(C)C(C)=O)cc1 3.01%
Cc1cc2nc(SCCN3CCOCC3)[nH]c2cc1C -13.7%
